# From PubChem BioAssay (NCATS)
# Results filed as inconclusive are left out. Where a call stands in place of a potency, no number is given. The source made the active and inactive calls. Unless noted, calls follow the shape of the dose curve; as a rule, active = well fitted curve in the direction sought with a large enough effect; inconclusive = small, poorly fitted or top-dose-only effect, or another doubt; inactive = no such curve, though single readings can be large; an effect the other way counts as inactive or inconclusive.
# Assays:
# [1] = NCATS anti-infectives library activity on HEK293 viability as a counter-qHTS vs the C. elegans viability qHTS (AID 1745854);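 also: HEK293 cells exposed to compounds for 24 hr before the viability read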
# Method in brief: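 Cytotoxicity in human HEK293 cells is measured by ATP-dependent CellTiter-Glo luminescence following a 24 hr incubation with titrated library compounds at 37C. Top final concentration is 41.7 uM.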
# [2] = NCATS anti-infectives library activity on the primary C. elegans qHTS viability assay (AID 1745855; calls by dose curve; also: potency is read from the fitted curve at half-maximal effect); conditions: C. elegans worm area imaging, day 7
# Method in brief: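 Viability is taken from GFP fluorescence of PE254-GFP-FLuc C. elegans imaged by laser cytometry over 7 days. Ten L1 worms per well grow at 21 °C on TOP10 E. coli capsules with titrated compound; levamisole marks toxicity.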
# [3] = Quantitative High-Throughput drug screen in 47 multiple myeloma cell lines against the NCATS MIPE library collection: FR4_PLB cell viability assay (AID 1918924; also: nearly all actives have a fitted effect of over 35% in size; also: potency is read from the fitted curve at half-maximal effect)
# Method in brief: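 Primary qHTS used for cherry-picking: cells at 500/well, library compounds for 48 h (37C, 5% CO2), luminescent ATP assay.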
# [4] = target: Nuclear receptor subfamily 1 group I member 3 (Homo sapiens) (UniProt Q14994); assay: Primary qHTS for antagonist of constitutive androstane receptor (CAR) against the NCATS DSHEA and TCM libraries (AID 1794836);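 also: HepG2 cells stably expressing hCAR with CYP2B6 luciferase reporter stimulated by CITCO; series mostly up to about 40 µM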
# Method in brief: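 Antagonist mode: CAR reporter luminescence (ONE-Glo) in HepG2-CYP2B6-hCAR cells stimulated with 48 uM CITCO (final) over 24 h at 37 C, compounds titrated; viability read first by CellTiter-Fluor fluorescence.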
# [5] = Viability counterscreen for antagonist of constitutive androstane receptor (CAR) against the NCATS DSHEA and TCM libraries (AID 1794837);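 also: compound exposure lasted 24 h before viability reading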
# Method in brief: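 Counterscreen performed in a 1536-well qHTS format using HepG2-CYP2B6-hCAR cells; samples titrated in the presence of 48 uM CITCO, with viability measured fluorometrically (405/540 nm) after 24 h.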
# [6] = Viability counterscreen for agonist of constitutive androstane receptor (CAR) against the NCATS DSHEA and TCM libraries (AID 1794838)
# Method in brief: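 Multiplexed counterscreen: after 24 h compound exposure with 0.75 uM PK11195, HepG2-CYP2B6-hCAR viability was quantified fluorimetrically (CellTiter-Fluor, 405/540 nm) prior to the ONE-Glo luciferase read.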
# [7] = target: Nuclear receptor subfamily 1 group I member 3 (Homo sapiens) (UniProt Q14994); assay: Primary qHTS for agonist of constitutive androstane receptor (CAR) against the NCATS DSHEA and TCM libraries (AID 1794839); conditions: CAR agonist reporter cells, qHTS luminescence; also: potency is read from the fitted curve at half-maximal effect
# Method in brief: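 Concentration–response screen in HepG2-CYP2B6-hCAR cells under 0.75 µM PK11195; 24 h exposure; luminescent reporter signal with multiplexed fluorescent viability.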
# [8] = HepG2 viability counterscreen (readout 2: ATP content) against the NCATS DSHEA and TCM libraries (AID 1794840);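 also: HepG2 cells exposed to substances for about 24 h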
# Method in brief: (§1)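 After HepG2 cells attach for ~4 h, substances are added and incubated ~24 h at 37C, 5% CO2. GF-AFC fluorescence then CellTiter-Glo luminescence give protease and ATP readouts.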
# [9] = HepG2 viability counterscreen (readout 1: protease activity) against the NCATS DSHEA and TCM libraries (AID 1794841);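 also: cells exposed to compounds for about 24 h before the protease read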
# Method in brief: as §1
# [10] = Quantitative High-Throughput drug screen in 47 multiple myeloma cell lines against the NCATS MIPE library collection: EJM_DSMZ cell viability assay (AID 1918926; also: nearly all actives have a fitted effect of over 30% in size; also: potency is read from the fitted curve at half-maximal effect)
# Method in brief: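 Myeloma cell lines, 500 cells per well, exposed to MIPE 4.0 library compounds for 48 h at 37C, 5% CO2. Viability from ATP by CellTiter-Glo luminescence; normalised to DMSO (100%) and media-only (0%) wells.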
# [11] = target: Glutathione peroxidase 1 (Homo sapiens) (UniProt P07203); assay: Primary qHTS Assay for Inhibitors of Recombinant Selenoprotein Glutathione Peroxidase 1 (GPX1) (AID 1845191); also: nearly all actives have a fitted effect of over 65% in size; also: potency is read from the fitted curve at half-maximal effect
# Method in brief: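 10 nM GPX1 + cpd, 30 min RT; start w/ 1 mM GSH, 0.5 mM cumene hydroperoxide, 0.5 mM NADPH, 100 nM GR, 0.01% BSA; buffer 50 mM Tris-HCl pH 7.5, 2 mM EDTA, 150 mM NaCl; Fl 340/450, 0 & 15 min.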
# [12] = target: Phospholipid hydroperoxide glutathione peroxidase GPX4 (Homo sapiens) (UniProt P36969); assay: Primary qHTS Assay for Inhibitors of Recombinant Selenoprotein Glutathione Peroxidase 4 (GPX4) (AID 1845192); also: nearly all actives have a fitted effect of over 65% in size; also: potency is read from the fitted curve at half-maximal effect
# Method in brief: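 NADPH consumption, followed by fluorescence at 340/450 nm between 0 and 15 min, reports GPX4 activity via coupled glutathione reductase (100 nM). Enzyme 200 nM was pre-exposed to compound 30 min; 0.5 mM cumene hydroperoxide and 1 mM GSH served as substrates.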
# [13] = Primary fluorescence-based thiol-reactive (MSTI) qHTS assay for identification of artifact compounds. (AID 1845221);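 also: series mostly up to about 54 µM; thiol-reactive compounds lower the probe fluorescence signal; nearly all actives have a fitted effect of over 65% in size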
# Method in brief: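 qHTS titration of compound; 4 uM MSTI, PBS pH 7.4, 2% DMSO; 1 h RT, dark; fluorescence 525/598 nm; normalized to Acetyl-MSTI and MSTI; 4-parameter Hill fit.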
# [14] = test system: Nanoluciferase (engineered Oplophorus gracilirostris luciferase); assay: Primary Nanoluciferase (NLuc) qHTS assay for identification of artifact compounds. (AID 1845222); also: series mostly up to about 54 µM
# Method in brief: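 Luminescence from secreted NLuc (filtered, 1:55-diluted S16 cell medium) read 5 min after Nano-Glo substrate; compounds preincubated 15 min, RT. Hill fits of inhibition normalized to DMSO and no-enzyme.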
# [15] = target: Luciferin 4-monooxygenase (Photinus pyralis) (UniProt P08659); assay: Primary firefly luciferase (FLuc) qHTS assay for identification of artifact compounds. (AID 1845220); conditions: outcome: dose series up to 54.1 µM; also: nearly all actives have a fitted effect of over 60% in size
# Method in brief: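 Compounds sat 15 min at room temperature with 10 uM luciferin and 10 uM ATP (pH 7.6 Tris acetate). Firefly luciferase (10 nM final) was then added, and luminescence was read 5 min later. Data normalized to no-enzyme and DMSO controls were Hill-fitted.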
# [16] = Primary redox qHTS assay for identification of artifact compounds. (AID 1845223)
# Method in brief: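 Amplex Red (25 uM) and HRP (250 mU/mL) in HBSS, with compounds for 15 min, then 250 uM DTT for 30 min, room temperature, dark. Fluorescence 525/598 nm read; normalized to DMSO and 10 uM DA3003; Hill fit.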
# Glutathione peroxidase 1 (Homo sapiens), sequence (P07203 whole entry, looked up): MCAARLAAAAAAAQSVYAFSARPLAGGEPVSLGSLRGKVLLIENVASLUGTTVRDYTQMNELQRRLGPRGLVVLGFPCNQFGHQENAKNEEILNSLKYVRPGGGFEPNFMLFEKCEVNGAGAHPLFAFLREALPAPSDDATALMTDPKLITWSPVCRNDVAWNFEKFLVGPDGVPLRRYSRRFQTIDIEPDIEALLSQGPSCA
# Phospholipid hydroperoxide glutathione peroxidase GPX4 (Homo sapiens), sequence (P36969 whole entry, looked up): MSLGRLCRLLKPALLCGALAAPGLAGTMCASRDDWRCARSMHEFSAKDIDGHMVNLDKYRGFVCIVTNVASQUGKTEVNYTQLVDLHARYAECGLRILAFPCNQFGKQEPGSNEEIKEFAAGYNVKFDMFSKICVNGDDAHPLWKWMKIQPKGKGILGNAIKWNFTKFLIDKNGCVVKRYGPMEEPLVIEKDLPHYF
# Nuclear receptor subfamily 1 group I member 3 (Homo sapiens), sequence (Q14994 whole entry, looked up): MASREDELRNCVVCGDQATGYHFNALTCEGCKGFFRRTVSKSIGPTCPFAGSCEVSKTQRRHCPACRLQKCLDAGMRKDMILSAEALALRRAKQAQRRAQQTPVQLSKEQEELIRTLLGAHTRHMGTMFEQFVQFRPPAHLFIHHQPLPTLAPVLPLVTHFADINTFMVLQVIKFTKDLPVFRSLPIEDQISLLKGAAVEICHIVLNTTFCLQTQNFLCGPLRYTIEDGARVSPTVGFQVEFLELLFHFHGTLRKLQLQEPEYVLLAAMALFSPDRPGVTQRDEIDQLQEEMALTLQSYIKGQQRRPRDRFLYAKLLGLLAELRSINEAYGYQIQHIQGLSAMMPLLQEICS
compound,measurement,setting,value
Cc1sc2c(c1C)C(c1ccc(Cl)cc1)=N[C@@H](CC(=O)OC(C)(C)C)c1nnc(C)n1-2,outcome,[1],inactive
same,Potency,[2],4.09 µM (active)
same,Potency,[3],0.332 µM (active)
NCC(CC(=O)O)c1ccc(Cl)cc1 (configuration not stated),outcome,[1],inactive
O=c1c(O)c(-c2ccc(O)c(O)c2)oc2cc(O)cc(O)c12,outcome,[4],inactive
CC(C)=CCOc1c2occc2cc2ccc(=O)oc12,outcome,[4],inactive
same,outcome,[5],inactive
same,outcome,[6],inactive
same,Potency,[7],14.1 µM (active)
same,outcome,[8],inactive
same,outcome,[9],inactive
C[C@@H]1O[C@@H](O[C@H]2C[C@@H](O)[C@]3(CO)[C@H]4[C@H](O)C[C@]5(C)[C@@H](C6=CC(=O)OC6)CC[C@]5(O)[C@@H]4CC[C@]3(O)C2)[C@H](O)[C@H](O)[C@H]1O,Potency,[3],0.0093 µM (active)
same,Potency,[10],0.0235 µM (active)
CC(O)(CS(=O)(=O)c1ccc(F)cc1)C(=O)Nc1ccc(C#N)c(C(F)(F)F)c1 (configuration not stated),Potency,[10],0.187 µM (active)
CN(C)CCN(C)CCc1ccc(Cl)c(Cl)c1,Potency,[11],inactive
same,Potency,[12],inactive
same,Potency,[3],inactive
same,Potency,[10],inactive
C=CCN1CC[C@]23c4c5ccc(O)c4O[C@H]2C(=O)CC[C@@]3(O)[C@H]1C5,Potency,[11],inactive
same,Potency,[12],inactive
Cc1cc(SCc2sc(-c3ccc(C(F)(F)F)c(F)c3)nc2C)ccc1OCC(=O)O,Potency,[11],12.8 µM (active)
same,Potency,[12],inactive
same,outcome,[13],inactive
same,outcome,[14],inactive
same,Potency,[3],inactive
same,Potency,[10],inactive
C=C(C)[C@H]1Cc2c(ccc3c2O[C@@H]2COc4cc(OC)c(OC)cc4[C@@H]2C3=O)O1,Potency,[11],inactive
same,Potency,[12],inactive
same,Potency,[3],0.935 µM (active)
same,Potency,[10],4.69 µM (active)
Oc1ccccc1-c1ccccc1,Potency,[11],inactive
same,Potency,[12],inactive
CC1=C2C[C@@H]3[C@@H](CC=C4C[C@@H](O)CC[C@@]43C)[C@@H]2CC[C@]12O[C@H]1C[C@H](C)CN[C@H]1[C@H]2C,Potency,[3],10.5 µM (active)
same,Potency,[10],8.33 µM (active)
COC1(CS(=O)c2ccccc2)CCN(CCc2c[nH]c3ccc(F)cc23)CC1 (configuration not stated),Potency,[11],inactive
same,Potency,[12],inactive
same,Potency,[3],inactive
same,Potency,[10],inactive
C[C@H]1O[C@@H](O[C@H]2[C@@H](O)C[C@H](O[C@H]3[C@@H](O)C[C@H](O[C@H]4CC[C@@]5(C)[C@H](CC[C@@H]6[C@@H]5CC[C@]5(C)[C@@H](C7=CC(=O)OC7)CC[C@]65O)C4)O[C@@H]3C)O[C@@H]2C)C[C@H](O)[C@@H]1O,Potency,[11],inactive
same,Potency,[12],inactive
same,outcome,[15],inactive
same,outcome,[13],inactive
same,outcome,[14],inactive
same,outcome,[16],inactive
CNC(=O)N1N=C(c2ccc(N)cc2)c2cc3c(cc2CC1C)OCO3 (configuration not stated),Potency,[11],inactive
same,Potency,[12],inactive
same,outcome,[15],inactive
same,outcome,[14],inactive
same,outcome,[16],inactive
same,Potency,[10],11.8 µM (active)
COc1ccc2c(c1OC)CN1CCc3cc4c(cc3C1C2)OCO4 (configuration not stated),Potency,[11],inactive
same,Potency,[10],20.9 µM (active)
Oc1ccc(Cl)cc1Cc1ccccc1,Potency,[11],inactive
same,Potency,[12],inactive
CCCC(C)(COC(N)=O)COC(=O)NC(C)C (configuration not stated),Potency,[10],inactive
N[C@@H](Cc1ccc(N(CCCl)CCCl)cc1)C(=O)O,Potency,[11],inactive
same,Potency,[12],inactive
same,Potency,[3],20.9 µM (active)
same,Potency,[10],14.8 µM (active)
O=P1(NCCCl)OCCCN1CCCl (configuration not stated),Potency,[11],inactive
same,Potency,[12],inactive
same,Potency,[3],16.6 µM (active)
same,Potency,[10],inactive
O=C(O)C(=O)c1cn(Cc2ccccc2)c2ccc(-c3ccc(OC(F)(F)F)cc3)cc12,Potency,[11],inactive
same,Potency,[12],9.04 µM (active)
same,outcome,[15],inactive
same,outcome,[13],inactive
same,outcome,[14],inactive
same,outcome,[16],inactive
same,Potency,[3],inactive
same,Potency,[10],inactive
C[C@]12CCC(=O)C(O)=C1CC[C@@H]1[C@@H]2CC[C@]2(C)C(=O)CC[C@@H]12,Potency,[11],inactive
same,Potency,[12],inactive
Oc1cc(Cl)ccc1Oc1ccc(Cl)cc1Cl,Potency,[11],inactive
same,Potency,[12],inactive
CN(C)[C@@H]1C(=O)C(C(N)=O)=C(O)[C@@]2(O)C(=O)C3=C(O)c4c(O)cccc4[C@@](C)(O)[C@H]3C[C@@H]12,Potency,[11],inactive
same,Potency,[12],inactive
same,Potency,[10],inactive
CN1CCN(C(=O)O[C@H]2c3nccnc3C(=O)N2c2ccc(Cl)cn2)CC1,Potency,[11],inactive
same,Potency,[12],inactive
same,Potency,[3],inactive
same,Potency,[10],inactive
C#CCN(C)[C@H](C)Cc1ccccc1,Potency,[11],inactive
same,Potency,[12],inactive
same,Potency,[3],inactive
C[C@@H]1[C@@H](CC(C[C@H]2O[C@@H]3O[C@]4(C)CC[C@@H]5[C@H](C)CC[C@@H]([C@H]2C)[C@@]35OO4)C[S+](=O)([O-])c2ccc(COC(=O)N(C)C)cc2)O[C@@H]2O[C@]3(C)CC[C@H]4[C@H](C)CC[C@@H]1[C@@]24OO3 (some centres not stated),Potency,[3],0.209 µM (active)
same,Potency,[10],0.187 µM (active)
Cn1cc(C2=C(c3cn(C4CCN(Cc5ccccn5)CC4)c4ccccc34)C(=O)NC2=O)c2ccccc21,Potency,[11],inactive
same,Potency,[12],inactive
same,Potency,[3],16.6 µM (active)
same,Potency,[10],11.8 µM (active)
CN(C)CCc1ccc(O)cc1,Potency,[3],inactive
COc1ccc(C(=O)c2c(C)n(CCN3CCOCC3)c3ccccc23)cc1,Potency,[11],inactive
same,Potency,[12],inactive
same,Potency,[10],inactive
CC(=O)Nc1cc([As](=O)(O)O)ccc1O,Potency,[11],inactive
same,Potency,[12],inactive
COC[C@@H](NC(C)=O)C(=O)NCc1ccccc1,Potency,[11],inactive
same,Potency,[12],inactive
same,Potency,[3],inactive
same,Potency,[10],inactive
O=C1CC[C@@]2(O)[C@H]3Cc4ccc(O)c5c4[C@@]2(CCN3CC2CC2)[C@H]1O5,Potency,[11],inactive
same,Potency,[12],inactive
same,Potency,[3],inactive
COC[C@H]1OC(=O)c2coc3c2[C@@]1(C)C1=C(C3=O)C2CCC(=O)[C@@]2(C)C[C@H]1OC(C)=O (some centres not stated),Potency,[11],inactive
same,Potency,[12],inactive
same,outcome,[15],inactive
same,outcome,[14],inactive
same,Potency,[3],11.8 µM (active)
CNC(=O)c1ccc(N2C(=S)N(c3ccc(C#N)c(C(F)(F)F)c3)C(=O)C23CCC3)cc1F,Potency,[11],inactive
same,Potency,[12],inactive
same,outcome,[15],inactive
same,outcome,[13],inactive
same,outcome,[14],inactive
same,outcome,[16],inactive
same,Potency,[3],inactive
same,Potency,[10],1.48 µM (active)
